Entries with a potency or affinity are not part of this list.
Legend:
Klebsiella pneumoniae = settings: Concentration 32 ug.mL-1;; ASSAY_TEST Inhibition of Bacterial Growth; detection method Absorption (OD600); MEDIA CAMHB; plate type 384well; NBS; CORNING #3640; time 18 hr
Candida albicans = settings: Concentration 32 ug.mL-1; ASSAY_TEST Inhibition of Fungal Growth; detection method Absorption (OD530)
Cryptococcus neoformans = settings: Concentration 32 ug.mL-1; ASSAY_TEST Inhibition of Fungal Growth; detection method Resazurin; Absorption (OD600-OD570); plate type 384well; NBS; CORNING #3640

SMILES | Inhibition (Klebsiella pneumoniae) [%] | Inhibition (Candida albicans) [%] | Inhibition (Cryptococcus neoformans) [%]
Cc1ccc2c(c1)N(C(=O)Cn1nc3ccc(SCc4ccc(Cl)cc4)nn3c1=O)CCO2 | 7.49 | 29.58 | -22.86
COc1ccc(C)cc1NC(=O)Cn1nc2cc(C)nc(Nc3ccc(F)cc3)n2c1=O | 2.21 | 2.84 | -7.79
O=C(Cn1nc2c(Sc3cccc(F)c3)nccn2c1=O)Nc1cccc(C(F)(F)F)c1 | 14.77 | -0.63 | -9.77
Cc1ccc(NC(=O)CSc2nnc3c(=O)n(-c4ccccc4)ccn23)c(C)c1 | -2.79 | 2.18 | -11.34
O=C(CSc1nc2ccccc2n2cnnc12)Nc1cccc(Br)c1 | 2.26 | -0.56 | -6.2
O=C(Cn1nc2ccc(-c3ccc(Cl)cc3)nn2c1=O)NC1CCCC1 | 16.69 | 1.09 | -13.05
CCc1nnc2c(S(=O)(=O)N(Cc3cccc(OC)c3)c3cccc(C)c3)cccn12 | 0.84 | 7.06 | -5.34
Cc1nnc2c(S(=O)(=O)N(Cc3ccccc3Cl)c3ccc(F)c(F)c3)cccn12 | 13.53 | 0.59 | -7.47
CC(C)c1nnc2c(SCC(=O)Nc3ccc(C#N)cc3)nc3ccccc3n12 | 10.23 | 0.55 | -7.9
O=c1c2nnc(SCc3ccccc3F)n2ccn1-c1ccc(F)cc1 | -2.87 | 2.17 | -5.92
Cc1ccc(-c2cc3c4nnc(CCC(=O)N5CCN(c6ccccn6)CC5)n4ccn3n2)cc1C | 7.34 | 0.49 | -12.2
Cc1nnc2ccc(S(=O)(=O)N(Cc3cccc(F)c3)c3cccc(Cl)c3)cn12 | -2.92 | -0.21 | -11.05
CCCCc1ccc(NC(=O)Cn2nc3c(N4CCSCC4)nc4ccccc4n3c2=O)cc1 | 15.26 | -0.87 | -24.44
COc1cc(OC)c(NC(=O)Cn2nc3c(N4CCOCC4)nccn3c2=O)cc1Cl | 1.91 | 3.65 | -8.41
O=C(Cn1nc2c(SCc3ccccc3)nccn2c1=O)NC1CCCCC1 | 7.95 | 4.49 | -7.22
Cc1cccc(CN(c2cccc(Cl)c2)S(=O)(=O)c2cccn3c(C)nnc23)c1 | -0.09 | 1.52 | -9.64

SMILES | Inhibition (Klebsiella pneumoniae) [%] | Inhibition (Candida albicans) [%] | Inhibition (Cryptococcus neoformans) [%]
COc1ccccc1CNC(=O)Cn1nc2c(SCc3ccc(Cl)cc3)nccn2c1=O | 9.05 | 2.3 | -6.8
CCCc1nnc2c(=O)n(CC(=O)Nc3cccc(C#N)c3)c3ccccc3n12 | 0.67 | -0.31 | -17.76
COc1cccc(CNC(=O)CCc2nnc3ccc(-c4ccc(C)cc4)nn23)c1 | 5.64 | 2.05 | -1.51
O=C(Cn1nc2c3cc(-c4ccc(F)cc4)nn3ccn2c1=O)N1CCCc2ccccc21 | 8.12 | 1.02 | -21.22
COc1ccccc1CNC(=O)CSc1nnc2c3cc(-c4ccc(C)cc4)nn3ccn12 | -1.35 | -1.83 | -12.39
CCc1nnc2c(SCC(=O)Nc3cccc(C(C)=O)c3)nc3ccccc3n12 | 17.43 | -0.1 | -10.94
Cc1nnc2ccc(S(=O)(=O)N(Cc3ccc(F)cc3)c3ccc4c(c3)OCO4)cn12 | 13.79 | 1.73 | -7.24
COc1cccc(Oc2nccn3c(=O)n(CC(=O)Nc4ccccc4C(F)(F)F)nc23)c1 | 12.08 | 1.07 | -10.15
CCOc1ccc(N(Cc2cccc(F)c2)S(=O)(=O)c2ccc3nncn3c2)cc1 | 6.73 | 1.76 | -4.27
COc1cccc(-n2ccn3c(SCC(=O)c4cccc(Cl)c4)nnc3c2=O)c1 | 6.31 | 2.28 | -6.56
CCc1nnc2c(S(=O)(=O)N(Cc3cc(F)cc(F)c3)c3ccc(C)cc3)cccn12 | 20.07 | 3.29 | -8.74
Cc1ccc(N(Cc2cc(F)cc(F)c2)S(=O)(=O)c2cccn3c(C)nnc23)cc1 | 11.68 | 5.37 | -9.88
CC(C)c1nnc2c(SCC(=O)Nc3ccc(Br)cc3)nc3ccccc3n12 | 6.82 | 0.48 | 0.69
O=C(NCc1ccccc1)c1ccc2nn(CC(=O)N3CCN(c4ccccc4)CC3)c(=O)n2c1 | 13.57 | 3.02 | -23.82
Cc1ccc(F)cc1NC(=O)CSc1nc2ccccc2n2c(C(C)C)nnc12 | 9.62 | 0.82 | -18.14

From ChEMBL document CHEMBL4513146, “CO-ADD screening of Karazin Kharkiv National University (Ukraine) compounds”
